{"source": "PubChem BioAssay (NCI)", "note": "About 83,000 compounds went through this panel and 20% of them were active in at least one assay; those are over-represented in the sample as a whole.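 Method: cells in 96-well plates; compound added at one concentration; 48 h incubation; percent growth measured; values under 10 scored active.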 A number with no mark means an inactive call. Active and inactive are the calls of the source."}
{"tested_on": "OVCAR-5 ovarian", "assay": "NCI-60 one-dose screen, 48 h (100 = growth as untreated, 0 = no growth, -100 = all killed)", "conditions": "10 µM unless noted", "description": "Growth inhibition of the OVCAR-5 human tumor cell line is measured as a screen for anti-cancer activity. Cells are grown in 96 well plates and exposed to the test compound for 48 hours. Compounds are tested at a single concentration, which is 10^-5 M for most compounds. The reported endpoint is percent growth (GI% or GIPRCNT), where numbers from 0 - 100% represent growth inhibition, and numbers from -100% - 0 represent cell death. For example, a value of 40 represents 60% growth inhibition. A value of 0 means no net growth occurred over the course of the experiment. A value of -40 indicates 40% of cells at the beginning of the experiment died by the end of the experiment. A value of -100 means all cells are dead at the end of the experiment.\nNCI-60 Human Tumor Cell Lines Screen was performed using the standard one-dose NCI protocol, which is described in more detail at https://dtp.cancer.gov/discovery_development/nci-60/default.htm.\nCompounds with GIPRCNT values below 10 were considered active. Activity score was based on GIPRCNT using the following formula: […]\nScore is 0 for GIPRCNT values of 100 or above, 50 for GIPRCNT values of 0, and 100 for GIPRCNT values of -100."}
{"compound": "COc1cnc2c(c1)C(=O)c1c-2n(CCCN2CCC(N)CC2)c(=O)c2cc([N+](=O)[O-])ccc12", "growth": "119%"}
{"compound": "CCN1CCN(CCCN(C[C@H]2Cc3ccccc3CN2)[C@H]2CCCc3cccnc32)CC1", "growth": "92.7%"}
{"compound": "CC(C)(C)c1nc(-c2cccc(NS(=O)(=O)c3c(F)cccc3F)c2F)c(-c2ccnc(N)n2)s1", "growth": "41.1%"}
{"compound": "O=C(COc1ccc(/C=C2\\Cc3ccc(Cl)cc3C2=O)cc1)Nc1nccs1", "growth": "100%"}
{"compound": "Cc1ccc(-n2nc(C(C)(C)C)cc2NC(=O)NCc2cc(F)ccc2Oc2ccc3c(cnn3CCO)c2)cc1", "growth": "25.7%"}
{"compound": "CCN(CC)CCCC(C)Nc1cc(-c2ccc(C(F)(F)F)cc2)c(C#N)c2nc3ccccc3n12", "note": "(stereo not given)", "growth": "11.7%"}
{"compound": "COc1cc2c(c(OC)c1)C1c3ccccc3NC(=O)N1CC2", "note": "(stereo not given)", "growth": "48.6%"}
{"compound": "CCn1cc(-c2ccnc3[nH]c(-c4cccc(CN(C)C)c4)cc23)c(-c2ccc(NC(=O)N(C)C)cc2)n1", "growth": "24.5%"}
{"compound": "Cc1cccc(Cl)c1NC(=O)c1cnc(Nc2cc(N3CCOCC3)cc(S(C)(=O)=O)c2)s1", "growth": "15.6%"}
{"compound": "CCN(CC)CCNC(=O)c1c(C)[nH]c(/C=C2\\C(=O)Nc3ccc(F)cc32)c1C", "growth": "35%"}
{"compound": "O=c1nc2c(-c3nc4ccccc4s3)n[nH]n2c2sc3c(c12)CCCC3", "growth": "120%"}
{"compound": "CNC(=O)c1nn(C)c2c1C(C)(C)Cc1cnc(Nc3ccc(N4CCN(C)CC4)cc3)nc1-2", "growth": "9.13% (active)"}
{"compound": "Cn1cc(-c2ccc(F)c(C(F)(F)F)c2)nc1C1CCN(c2ncnc3[nH]ncc23)CC1", "growth": "85.8%"}
{"compound": "CCOC(=O)C1=C(C)N=C2Sc3cc(OC(F)(F)F)ccc3N2[C@H]1c1ccccn1", "growth": "65%"}
{"compound": "Cc1ccc(-c2nc3ccc(Cl)cn3c2NC2CCCCC2)o1", "growth": "108%"}
{"compound": "NC1=Nc2ccccc2N(O)N1", "growth": "92.4%"}
{"compound": "Cc1cccc(C)c1N1C(c2ccccc2)=NNC12C=CC(=O)c1c(O)cccc12", "note": "(stereo not given)", "growth": "90.8%"}
{"compound": "COC(=O)Nc1nc2ccc(C(=O)c3ccc(N(C)C4COC4)cc3)cc2[nH]1", "growth": "52.4%"}
{"compound": "Nc1c2c(c(O)c3c1=C(CO)C=N3)=NCCS2=O", "note": "(stereo not given)", "growth": "-61.6% (active)"}
{"compound": "COc1ccc2c(CCc3ccc(Cl)cc3)c3[n+](cc2c1OC)CCc1cc2c(cc1-3)OCO2", "growth": "86.2%"}
{"compound": "COc1ccc(OC)c(NC2=C(SCCc3ccccc3)C(=O)c3ccccc3C2=O)c1", "growth": "99.3%"}
{"compound": "Cc1c(CN2CCN(C(=O)[C@H](C)O)CC2)sc2c(N3CCOCC3)nc(-c3cnc(N)nc3)nc12", "growth": "-11.6% (active)"}
{"compound": "COc1cc(CCc2cc(NC(=O)c3ccc(N4C[C@@H](C)N[C@@H](C)C4)cc3)n[nH]2)cc(OC)c1", "growth": "29.7%"}
{"compound": "COc1cnc2c(c1)C(=O)c1c-2n(CCCn2ccnc2)c(=O)c2cc(Cl)ccc12", "growth": "26.6%"}
{"compound": "C=CC(=O)Nc1cc2c(Nc3ccc(F)c(Cl)c3)ncnc2cc1C#CC(C)(C)N1CCN(C)CC1", "growth": "-95.5% (active)"}
{"compound": "COc1cnc2c(c1)C(=O)c1c-2n(CCCNC2=NCCS2)c(=O)c2cc(Cl)ccc12", "growth": "4.29% (active)"}
{"compound": "CO[C@H]1C[C@@H]2CC[C@@H](C)[C@@](O)(O2)C(=O)C(=O)N2CCCC[C@H]2C(=O)O[C@H]([C@H](C)C[C@@H]2CC[C@@H](OC(=O)C(C)(CO)CO)[C@H](OC)C2)CC(=O)[C@H](C)/C=C(\\C)[C@@H](O)[C@@H](OC)C(=O)[C@H](C)C[C@H](C)\\C=C/C=C/C=C/1C", "growth": "47.1%"}
{"compound": "O=C(c1ccc(F)c(F)c1Nc1ccc(I)cc1F)N1CC(O)([C@@H]2CCCCN2)C1", "growth": "7.14% (active)"}
{"compound": "Cc1sc2c(c1C)c(=O)nc1c(-c3nc4ccccc4s3)n[nH]n12", "growth": "110%"}
{"compound": "CNC(=O)c1cc(Oc2ccc(NC(=O)Nc3cc(C(C)(C)C)nn3-c3ccc4ncccc4c3)c(F)c2)ccn1", "growth": "-3.54% (active)"}
{"compound": "CCOc1cc2ncc(C#N)c(Nc3ccc(OCc4ccccn4)c(Cl)c3)c2cc1NC(=O)/C=C/CN(C)C", "growth": "9.55% (active)"}
{"compound": "O=C(Cn1ccc2ccccc21)Nc1ccc(-c2nc3ccccc3s2)cc1", "growth": "104%"}
{"compound": "COc1ccc(-n2c(=O)c3ccccc3n(Cc3ccc(C(=O)NO)cc3)c2=O)cc1", "growth": "58.4%"}
{"compound": "Cn1nccc1Nc1nccc(-c2ccn([C@H](CO)c3ccc(Cl)c(F)c3)c(=O)c2)n1", "growth": "46.9%"}
{"compound": "CN(N)c1nc2sc3c(c2c(=O)[nH]1)CCCC3", "growth": "131%"}
{"compound": "COc1ccc2c(OCc3nnc4ccc(-c5ccccc5)nn34)ccnc2c1", "growth": "87.3% [2.5 µM]"}
{"compound": "O=C1C=CC2(NN=C(c3ccccc3)N2c2cccc(Cl)c2)C(Cl)=C1", "note": "(stereo not given)", "growth": "92.3%"}
{"compound": "O=C(Nc1ccc(C(=O)Nc2ccc(C3=NCCCN3)cc2)cc1)Nc1ccc(C2=NCCCN2)cc1", "growth": "93.2%"}
{"compound": "CCCCCCCC(=O)SCC/C=C/[C@@H]1CC(=O)NCc2nc(co2)C2=N[C@@](C)(CS2)C(=O)N[C@@H](C(C)C)C(=O)O1", "growth": "-5.93% (active)"}
{"compound": "COc1cc2ncnc(Oc3cccc(NC(=O)Nc4cc(C(C)(C)C(F)(F)F)on4)c3)c2cc1OC", "growth": "12.8%"}
